Measured values as given in PubChem BioAssay (Tox21).
Results filed as inconclusive are left out. Calls of active or inactive are those of the source. Unless noted, calls follow the shape of the dose curve; as a rule, active = well fitted curve in the direction sought with a large enough effect in the repeat runs; inconclusive = weak or mixed curves; inactive = no such curve, though single readings can be large; an effect the other way counts as inactive or inconclusive.

Assays:
[1] = A CellTox Green Cytotoxicity Assay to monitor cytotoxicity in HEK293 cells - 32 hour (AID 1224881); also: nearly all actives have a fitted effect of over 40% in size
Method in brief: (§1)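 Seeding of HEK293 cells together with cytotoxicity dye preceded a 5 h incubation at 37 C/5% CO2. Test compounds in DMSO were then added and fluorescence monitored across 40 h.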

[2] = A CellTox Green Cytotoxicity Assay to monitor cytotoxicity in HepG2 cells - 0 hour (AID 1224882); also: nearly all actives have a fitted effect of over 35% in size
Method in brief: (§2)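 Nonlytic assay: viable cells exclude the dye, so fluorescence scales with cell death. HepG2 at 600 cells/well, compounds added after 5 h, signal read across 40 h.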

[3] = A CellTox Green Cytotoxicity Assay to monitor cytotoxicity in HepG2 cells - 32 hour (AID 1224883); also: nearly all actives have a fitted effect of over 50% in size
Method in brief: as §2

[4] = A CellTox Green Cytotoxicity Assay to monitor cytotoxicity in HEK293 cells - 8 hour (AID 1224884); also: nearly all actives have a fitted effect of over 35% in size
Method in brief: as §1

[5] = qHTS RealTime-Glo MT Cell Viability Assay in HepG2 cells - 16 hour (AID 1224885); also: nearly all actives have a fitted effect of over 50% in size
Method in brief: (§3)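 Viability was tracked continuously by NanoLuc luminescence from prosubstrate reduced by living HepG2 cells, at successive time points over 40 h of compound exposure. Cells with reagent were preincubated 5 h at 37 °C before compound addition.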

[6] = qHTS RealTime-Glo MT Cell Viability Assay in HEK293 cells - 8 hour (AID 1224887); also: top concentration of the series differs between compounds; nearly all actives have a fitted effect of over 50% in size
Method in brief: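 Tox21 screen in HEK293 using RealTime-Glo MT chemistry, with cells and reagent co-dispensed. Luminescence proportional to viable cell number was captured at intervals during 40 h compound exposure at 37 C.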

[7] = A CellTox Green Cytotoxicity Assay to monitor cytotoxicity in HEK293 cells - 16 hour (AID 1224888); also: nearly all actives have a fitted effect of over 35% in size
Method in brief: as §1

[8] = qHTS RealTime-Glo MT Cell Viability Assay in HepG2 cells - 0 hour (AID 1224889); also: nearly all actives have a fitted effect of over 50% in size
Method in brief: as §3

[9] = A CellTox Green Cytotoxicity Assay to monitor cytotoxicity in HepG2 cells - 8 hour (AID 1224890); also: nearly all actives have a fitted effect of over 45% in size
Method in brief: as §2

[10] = qHTS assay to identify small molecule antagonists of the estrogen receptor alpha (ER-alpha) signaling pathway using the BG1 cell line in the presence of 0.1 nM 17-beta-estradiol - cell viability counter screen (AID 1259241); also: nearly all actives have a fitted effect of over 40% in size
Method in brief: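 VM7Luc4E2, 4,000 cells/well, phenol red-free medium + 10% charcoal-stripped FBS; 24 hr plating; cpd + 0.1 nM E2 final, 22 hr 37C/5% CO2; CellTiter-Fluor 30 min, fluorescence.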

[11] = qHTS assay to identify small molecule antagonists of the androgen receptor (AR) signaling pathway using the MDA cell line in the presence of 0.5 nM R1881 - cell viability counter screen (AID 1259242); also: nearly all actives have a fitted effect of over 45% in size
Method in brief: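 R1881 at 0.5 nM final stimulated MDA-kb2 cells during 16 hr compound treatment at 37C. Cytotoxicity read: CellTiter-Fluor fluorescence after 30 min.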

[12] = target: Estrogen receptor (Homo sapiens) (UniProt P03372); assay: qHTS assay to identify small molecule antagonists of the estrogen receptor alpha (ER-alpha) signaling pathway using the BG1 cell line in the presence of 0.1 nM 17-beta-estradiol (AID 1259244); also: nearly all actives have a fitted effect of over 50% in size
Chain of Estrogen receptor (Homo sapiens) (P03372 whole entry, looked up): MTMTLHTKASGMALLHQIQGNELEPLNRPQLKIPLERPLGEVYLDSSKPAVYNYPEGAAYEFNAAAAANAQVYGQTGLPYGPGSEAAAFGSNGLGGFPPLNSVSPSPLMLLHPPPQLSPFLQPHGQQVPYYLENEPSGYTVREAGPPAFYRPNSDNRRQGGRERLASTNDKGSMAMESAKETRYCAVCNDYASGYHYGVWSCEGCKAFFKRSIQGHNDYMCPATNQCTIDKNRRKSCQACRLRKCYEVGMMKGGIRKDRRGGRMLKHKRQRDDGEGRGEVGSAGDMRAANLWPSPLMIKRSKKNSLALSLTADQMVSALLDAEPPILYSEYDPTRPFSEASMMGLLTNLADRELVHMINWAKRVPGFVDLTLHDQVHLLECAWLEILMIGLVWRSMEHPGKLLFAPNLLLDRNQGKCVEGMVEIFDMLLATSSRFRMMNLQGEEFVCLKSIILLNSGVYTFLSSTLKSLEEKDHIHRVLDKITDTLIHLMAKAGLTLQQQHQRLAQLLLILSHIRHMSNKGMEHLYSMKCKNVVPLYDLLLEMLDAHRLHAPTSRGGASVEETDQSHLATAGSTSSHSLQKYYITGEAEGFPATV
Method in brief: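 VM7Luc4E2; 4xERE-luciferase; 0.1 nM E2 final; 22 h co-incubation, 37C; ONE-Glo luminescence after 30 min at room temperature.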

[13] = qHTS assay to identify small molecule HDAC inhibitors (AID 1259364);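 also: wild-type HCT-116 cells with endogenous class I/II HDAC activity; top concentration of the series differs between compounds; nearly all actives have a fitted effect of over 45% in size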
Method in brief: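 Relative class I and II HDAC activity is taken from the luminogenic signal in HCT-116 cells, with compound exposure 2 hr and reagent development 30 min at room temperature.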

[14] = qHTS assay to identify small molecule HDAC inhibitors - cell viability counter screen (AID 1259365)
Method in brief: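 Luminescence from CellTiter-Glo, developed 30min at room temperature, reports viability of wild-type HCT-116 cells treated 2hr with compounds at 37 C and 5% CO2 after overnight plating.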

[15] = qHTS assay to identify small molecule agonists of the sonic hedgehog signaling (Shh) pathway - cell viability counter screen (AID 1259366); also: nearly all actives have a fitted effect of over 50% in size
Method in brief: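 Cytotoxicity counter screen run in the same wells as the Shh reporter assay. NIH/3T3 cells carrying a Gli1 response element–driven luciferase were treated with DMSO-dissolved compounds for 24hr, and live-cell protease activity was measured with CellTiter-Fluor.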

[16] = qHTS assay to identify small molecule antagonists of the sonic hedgehog signaling (Shh) pathway - cell viability counter screen (AID 1259367); also: nearly all actives have a fitted effect of over 55% in size
Method in brief: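 Cells: 3T3 Gli1-Luc, 2,000/well, 4 hr pre-incubation. Compounds in DMSO, then conditioned medium. Incubation 24 hr, 37C, 5% CO2. CellTiter-Fluor at 23 hr, 1 hr, fluorescence.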

[17] = qHTS assay to identify small molecule agonists of the sonic hedgehog signaling (Shh) pathway (AID 1259368; calls by dose curve;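 also: NIH/3T3-derived 3T3Gli1-Luc cells carrying a stable Gli1-driven firefly luciferase reporter; series mostly up to about 92 µM; nearly all actives have a fitted effect of over 15% in size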)
Method in brief: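 Mouse fibroblast (NIH/3T3) reporter cells with stably integrated Gli1-Luc were treated 24 hr with compound; firefly luciferase luminescence served as the read-out.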

[18] = qHTS RealTime-Glo MT Cell Viability Assay in HEK293 cells - 24 hour (AID 1224886)
Method in brief: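 Viability tracked continuously by luminescence as live cells reduce a prosubstrate for NanoLuc; HEK293 cells preincubated 5 h, compound-treated at 37 C, and read at 0, 8, 16, 24, 32 and 40 h.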

[19] = target: Androgen receptor (Homo sapiens) (UniProt P10275); assay: qHTS assay to identify small molecule antagonists of the androgen receptor (AR) signaling pathway using the MDA cell line in the presence of 0.5 nM R1881 (AID 1259243); also: nearly all actives have a fitted effect of over 50% in size
Chain of Androgen receptor (Homo sapiens) (P10275 whole entry, looked up): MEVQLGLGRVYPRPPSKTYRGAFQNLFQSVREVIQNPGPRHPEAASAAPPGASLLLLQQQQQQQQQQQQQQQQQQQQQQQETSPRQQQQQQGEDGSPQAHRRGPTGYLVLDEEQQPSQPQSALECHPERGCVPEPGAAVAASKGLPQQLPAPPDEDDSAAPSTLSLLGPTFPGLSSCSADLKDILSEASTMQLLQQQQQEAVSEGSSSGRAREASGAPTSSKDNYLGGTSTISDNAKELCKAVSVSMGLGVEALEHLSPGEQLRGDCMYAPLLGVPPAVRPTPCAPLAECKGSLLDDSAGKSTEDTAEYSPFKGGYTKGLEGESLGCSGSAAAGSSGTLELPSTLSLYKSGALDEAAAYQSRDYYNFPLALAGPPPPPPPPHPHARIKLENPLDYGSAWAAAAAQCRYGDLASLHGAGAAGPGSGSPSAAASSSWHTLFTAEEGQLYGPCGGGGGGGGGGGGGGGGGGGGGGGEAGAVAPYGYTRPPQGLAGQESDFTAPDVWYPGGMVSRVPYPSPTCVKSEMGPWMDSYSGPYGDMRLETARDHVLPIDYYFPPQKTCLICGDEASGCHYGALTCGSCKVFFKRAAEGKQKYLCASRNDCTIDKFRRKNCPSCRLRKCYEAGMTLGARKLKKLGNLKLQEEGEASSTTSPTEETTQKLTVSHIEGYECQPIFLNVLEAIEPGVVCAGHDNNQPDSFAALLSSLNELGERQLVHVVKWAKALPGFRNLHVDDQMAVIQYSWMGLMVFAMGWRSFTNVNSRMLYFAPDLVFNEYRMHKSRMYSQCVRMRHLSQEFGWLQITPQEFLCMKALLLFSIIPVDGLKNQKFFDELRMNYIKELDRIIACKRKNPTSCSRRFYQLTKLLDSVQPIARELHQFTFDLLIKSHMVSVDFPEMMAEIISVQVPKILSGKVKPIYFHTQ
Method in brief: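 We exposed MDA-kb2 cells to compounds under 0.5 nM R1881 stimulation for 16 hr at 37C and quantified MMTV-driven luciferase by luminescence.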

[20] = qHTS assay to identify small molecule phospholipidosis (PLD) inducers (AID 1259344; active = well fitted curve in the direction sought with a large enough effect; an effect the other way counts as inactive or inconclusive)
Method in brief: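 Phospholipidosis is scored by imaging LipidTOX-stained pits in HepG2 cells exposed to compound for 24 h at 37 C; pit counts and integrated intensities per well and per cell serve as outputs.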

Measured: Potency

CN(C)c1ccc(CCO)cc1
inactive: [1] | [2] | [3] | [4] | [5] | [6] | [7] | [8] | [9] | [10] | [11] | [12] | [13] | [14] | [15] | [16] | [17]

CCCCCCCC#N
inactive: [1] | [2] | [3] | [4] | [5] | [18] | [7] | [8] | [9] | [10] | [11] | [13] | [14] | [15] | [17]

CCCCCCCCCCCC(=O)OC[C@@H](O)[C@H]1OC[C@H](OCCO)[C@H]1OCCO
inactive: [1] | [2] | [3] | [4] | [5] | [18] | [7] | [8] | [9] | [10] | [11] | [12] | [13] | [14] | [15] | [16] | [17]

O=C(O)c1ccco1
inactive: [1] | [2] | [3] | [4] | [5] | [18] | [8] | [9] | [10] | [11] | [12] | [13] | [14] | [15] | [16] | [17]

Cc1c(N)cccc1[N+](=O)[O-]
inactive: [1] | [2] | [3] | [4] | [5] | [18] | [7] | [8] | [9] | [10] | [11] | [12] | [13] | [14] | [15] | [16] | [17]

O=[N+]([O-])c1ccc2[nH]ncc2c1
inactive: [1] | [2] | [3] | [4] | [5] | [18] | [7] | [8] | [9] | [10] | [11] | [12] | [13] | [15] | [16] | [17]

NCc1ccccc1Sc1ccccc1CO
inactive: [1] | [2] | [3] | [4] | [5] | [18] | [7] | [8] | [10] | [11] | [19] | [12] | [20] | [13] | [14] | [15] | [16] | [17]
